Assay results: PMC4552634, “A New Set of Chemical Starting Points with Plasmodium falciparum Transmission-Blocking Potential for Antimalarial Drug Discovery” (PLoS ONE, 2015)
Like-named read-outs stand apart in the source and are kept apart here. The whole screen tested about 13,000 compounds, of which about 3,200 (25%) showed an effect of 50% or more. The list shows a part of the results.

Test system: P. falciparum stage V gametocytes
Parameters: BacTiter-Glo ATP luminescence viability of purified stage V gametocytes in 384-well plates, per cent inhibition versus DMSO
Conditions: 48 h, 5 µM, inhibitor

Row | Compound | % Inhibition | % Inhibition (% Inhibition)
1 | Cc1ccc(O)cc1Nc1ccnc2ccc(C(C)(C)C)cc12 [TCMDC-138885] | -11.57% | 
2 | CCn1c(-c2nonc2N)nc2c(-c3cccc(NC(=O)Nc4cccc(Cl)c4)c3)ncc(OCCCN)c21 [TCMDC-136193] | 104.3% | 
3 | O=C(Nc1cccc(-c2ccc(-c3nc4ccccc4[nH]3)cc2)c1)c1csnn1 [TCMDC-136901] | -10.17% | 
4 | COc1cccc(Nc2nccc(NCC(O)c3ccc(C(F)(F)F)cc3)n2)c1 (stereo not drawn) [TCMDC-136594] | -17.97% | 
5 | CNC(=O)c1cnc(Nc2ccc(N3CCN(C)CC3)c(C)c2)nc1NC [TCMDC-134162] | 36.76% | 
6 | c1ccc2sc(-c3csc(Nc4ccncc4)n3)nc2c1 [TCMDC-135159] | -15.83% | 
7 | Cc1ccc2ncc(Cl)c(CCN3CCC(NCc4ccc5c(n4)NC(=O)CS5)CC3)c2n1 [TCMDC-141963] | 7.636% | 
8 | Cc1cc(F)ccc1Oc1nc(Nc2ccc(N3CCOCC3)c(F)c2)nc2c1S(=O)(=O)CCC2 [TCMDC-135096] | 20% | 
9 | COCCCNc1nc2cc(OC)c(OC)cc2c2nc(-c3ccccc3)nn12 [TCMDC-124408] | 0.2335% | 
10 | OC1(CNCc2ccccc2)CCN(CCc2c[nH]c3ccc(F)cc23)CC1 [TCMDC-131975] | 35.49% | 
11 | CC(C)(O)CC(C)(C)c1cc(Cl)ccc1O [TCMDC-131708] | -16.74% | 
12 | CC[C@H]1CN2CC[C@H]1C[C@H]2[C@H](O)c1cc(N2CCCC(CO)C2)nc2ccc(OC)cc12 (stereo partly drawn) [TCMDC-141417] | -19.77% | 
13 | COc1ccc(-c2cncc3ccc(C(=O)NCCCn4ccnc4)nc23)cc1 [TCMDC-125412] | 77.43% | 
14 | Cc1cc(C)c(NC(=O)NC2CCN(CCCCCNC(=O)/C=C/c3ccc(Cl)c(Cl)c3)C2)c(C)c1 (stereo not drawn) [TCMDC-139529] | 92.72% | 
15 | COc1ccc2nc(-c3ccccc3)cc(NN=Cc3ccc([N+](=O)[O-])o3)c2c1 [TCMDC-142040] | -17.37% | 
16 | CCCCCN1CCCC1CNS(=O)(=O)c1cccc(C(=O)Nc2cccc(C(F)(F)F)c2)c1 (stereo not drawn) [TCMDC-133686] | -82.32% | 
17 | CCOc1ccc(C(=O)Nc2cc(Br)c3c(c2)CNCC3)cc1C(F)(F)F [TCMDC-139732] | 37.39% | 
18 | Cc1cc(NC(=O)c2ccco2)ccc1OC1CCN(Cc2ccc(F)cc2)CC1 [TCMDC-133749] | 42.56% | 
19 | CC(C)C[C@H](NC(=O)c1cc2ccccc2s1)C(=O)N[C@H]1CCN(Cc2ccc(I)c(OCCN3CCCC3)c2)C1 [TCMDC-140287] | 56% | 
20 | O=C(COc1ccc(F)cc1)NC1CCN(c2ccnc3cc(Cl)ccc23)C1 (stereo not drawn) [TCMDC-133397] | -4.375% | 
21 | COc1ccccc1C(C)NCC(=O)Nc1cccc(C(=O)Nc2cccc(C(F)(F)F)c2)c1 (stereo not drawn) [TCMDC-124871] | 31.1% | 

Row | Compound | % Inhibition | % Inhibition (% Inhibition)
22 | CCNc1cc(C)nc(Nc2ccc(NC(=O)c3ccccc3Cl)cc2)n1 [TCMDC-124986] | -9.535% | 
23 | CC(C)(C)SCC(O)Cn1c2ccc(Br)cc2c2cc(Br)ccc21 (stereo not drawn) [TCMDC-124058] | -64.42% | 
24 | O=C(/C=C/c1ccc(Cl)c(Cl)c1)NCCCCCN1CCC(NC(=O)Nc2ccc([N+](=O)[O-])cc2)CC1 [TCMDC-135719] | -1.594% | 
25 | Cc1cccc2nc(-c3cccc(-c4cccc(CNCCCN5CCCC5=O)c4)c3)[nH]c12.O=C(O)C(F)(F)F [TCMDC-132751] | 3.721% | 
26 | Oc1cccc(-c2nc3cc(C4=NC5CCCCC5N4)ccc3[nH]2)c1 (stereo not drawn) [TCMDC-138108] |  | -4.911%
27 | CCN(CC1CCN(CC2(O)CCOCC2)CC1)c1cc(C)nc(Nc2ccc(Cl)cc2)n1 [TCMDC-133808] | 30.17% | 
28 | CN1CCN(CCCN(Cc2csc(-c3ccc(CNCc4ccccc4)cc3)n2)C(=O)Nc2cccc(Cl)c2)CC1 [TCMDC-141794] | 15.5% | 
29 | CCOc1cc(C)ccc1C1CCN(CCCCNC(=O)c2ccc(NC(=O)c3cc(Cl)cc(Cl)c3)cc2)CC1 [TCMDC-138620] | 9.848% | 
30 | c1ccc([C@H]2CN3CCSC3=N2)cc1 [TCMDC-125847] | 1.326% | 
31 | C=C[C@]1(C)C[C@@H](OC(=O)NC(=O)CCCS(=O)(=O)c2nnc(C)s2)[C@]2(C)[C@H](C)CC[C@]3(CCC(=O)[C@H]32)[C@@H](C)[C@@H]1O [TCMDC-140927] | 24.97% | 
32 | CC(=O)Nc1ccc(C2NC(=O)NC(c3ccccc3)=C2c2nc3ccccc3s2)cc1 (stereo not drawn) [TCMDC-124535] | -96.89% | 
33 | CC(C(=O)N1CCCC1)N1CCN(C(c2ccccc2)c2ccccc2)CC1 (stereo not drawn) [TCMDC-123562] | 15.58% | 
34 | CC(C)(C)c1ccc(-c2ccccc2CNC(=O)c2cccc(O)c2)cc1 [TCMDC-136181] | 21.07% | 
35 | CCc1c(C)nc(-n2nc(C)cc2NC(=O)CC(c2ccccc2)c2ccccc2)[nH]c1=O [TCMDC-124933] | -29.94% | 
36 | O=C(/C=C/c1ccc(Cl)c(Cl)c1)NCCCCCN1CCC(C(=O)Nc2ccc(Cl)c(Cl)c2)CC1 [TCMDC-136124] | 40.37% | 
37 | COc1ccc2nccc([C@@H](O)CN3CCC(NC(=O)c4ccc(C5(C(F)(F)F)N=N5)cc4)CC3)c2c1 [TCMDC-141324] | -7.709% | 
38 | CC(=O)Nc1cccc(-c2cnc(N)c3cc(-c4ccc5c(c4)OCO5)ccc23)c1 [TCMDC-134504] | 30.5% | 
39 | O=C(Nc1ccc2c(c1)CCN(C1CCC1)CC2)c1ccc(-c2cn3ccccc3n2)cc1 [TCMDC-135460] | 75.27% | 
40 | Cc1cc(F)ccc1-c1nc(NCCCNCCc2ccccc2)nc2c1ccc(=O)n2-c1c(F)cccc1F [TCMDC-141804] | 83.84% | 
41 | COc1ccc2nccc([C@@H](O)CN3CCC(NC(=O)c4ccc(Cl)c(Cl)c4)CC3)c2c1 [TCMDC-141036] | -20.77% | 
42 | CCOc1cc2ccccc2cc1CNCCCCCCNCc1cc2ccccc2cc1OCC [TCMDC-137940] | 69.35% | 
